esBAF inh = inhibitors of esBAF chromatin remodeling in mouse ES cells | reporter increase, % at 12.5 µM | AID 602393 | Bmi1-luciferase knock-in reporter, 24 h; 100% = twice the neutral-well signal | actives 2% (n = 350,000); in the data active = activation above about 40%; inconclusive = no clear call, values can overlap the other calls;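 also: 0% = median of the plate's neutral control wells and 100% = double that signal; a rise in the Bmi1 reporter signal indicates esBAF inhibition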
Wnt bcat act = Wnt/beta-catenin pathway activation; actives 1.2% (n = 300,000); AID 743398; Wnt/beta-catenin reporter cell assay, activator, plate reader; activation, % at 9.35 µM; in the data active = activation above about 30%, passing the limit was not always enough; inconclusive = no clear call, values can overlap the other calls;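 also: 0% = neutral control wells and 100% = positive control wells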
Statin myotox sup = protects C2C12 myotubes from simvastatin toxicity. ATP luminescence, 48 h; scaled: DMSO 0, geranylgeraniol control 100. rescue of ATP level, % at 7.49 µM. actives 0.78% (n = 330,000). AID 602340;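 active = mean ATP rescue above about 67%, or every replicate alone reaching that limit, limit read from the data, passing the limit was not always enough; inconclusive = no clear call, values can overlap the other calls; inactive = mean under the limit and some replicate under it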;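 also: myotubes were challenged with 10 µM simvastatin during compound exposure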
MITF act = increases MITF-driven TRPM1 promoter luciferase signal; SK-MEL-5 TRPM1-promoter luciferase, 24 h; % of positive control, neutral wells = 0; activation, % at 12.5 µM; actives 0.75% (n = 300,000);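 active = mean activation of at least 80% with every replicate also reaching 80%; inconclusive = mean reaches 80% but some replicate falls short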;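 also: 0% = neutral control wells and 100% = parthenolide positive control wells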
* = called active by the depositor; ? = inconclusive; / = no result shown. Only some compounds are listed: those with a hit (about 3% of all), similar ones and a draw of the others.

SMILES	esBAF inh	Wnt bcat act	Statin myotox sup	MITF act
CC(=O)Oc1ccc2c(C)cc(=O)oc2c1	/	/	/	-3
CCC1CCc2sc(C(=O)NCC3CCCO3)cc2C1 (stereo unspecified)	66*	55*	2	76
COc1ccc(S(=O)(=O)N(C)C[C@@H]2OCCCC[C@H](C)Oc3ccc(NS(=O)(=O)c4ccc(C)cc4)cc3C(=O)N([C@H](C)CO)C[C@H]2C)cc1	-1	/	10	/
COCc1cn(CC[C@H]2CC[C@@H](NC(=O)Nc3ccc(OC)cc3)[C@H](CO)O2)nn1	2	/	-4	/
CCCCCn1cnc2sc(CC)cc2c1=O	/	22	/	69
COc1ccc2c(c1)Cc1sc(NC(=O)c3cccnc3)nc1-2	/	4	/	33
Cc1cc(C)c2nc(N3CCCC(C(=O)NC4CCCC4)C3)sc2c1 (stereo unspecified)	58*	1	12	25
Cc1ccc(-c2nnc(CCC(=O)N(C)Cc3nccs3)o2)s1	44*	4	5	40
CCN(CC)S(=O)(=O)c1ccc(NC(=O)c2ccc(N(C)S(C)(=O)=O)cc2)cc1	3	-5	104*	/
CCn1c(SCc2cccc(C)c2)nnc1-c1ccccc1	11	/	-4	15
C[C@H]1CN([C@@H](C)CO)C(=O)c2cc(NC(=O)Nc3ccc(C(F)(F)F)cc3)ccc2O[C@@H]1CN(C)S(=O)(=O)c1cn(C)cn1	5	/	10	/
COc1ccccc1NC(=O)c1ccc2nsnc2c1	37	26	7	91*
CCc1ccc(N(C(=O)c2ccco2)C(C(=O)NC2CCCC2)c2ccco2)cc1 (stereo unspecified)	50*	/	17	5
COc1ccc(C#Cc2cnc3c(c2)C(=O)N([C@H](C)CO)C[C@H](C)[C@@H](CN(C)C(=O)c2ccccc2F)O3)cc1	0	/	-1	/
COc1ccc(-c2cnc3c(-c4ccc(F)cc4)cnn3c2N)cc1	?	43*	-31	59
O=C1NC2(CCCCC2)C(=O)N1c1ccc(Cl)cc1	1	5	-27	/
C[C@@H](O)C#Cc1cnc2c(c1)C(=O)N([C@@H](C)CO)C[C@H](C)[C@H](CN(C)C(=O)Nc1ccc(F)cc1)O2	-4	/	6	/
O=C(Nc1nnc(-c2ccccc2)s1)c1ccccc1O	67*	10	-24	45
Cc1ccc(C)c(CNC(=O)Nc2ccccc2)c1	51*	3	11	86*
O=c1oc2c(O)cccc2cc1-c1nc2ccccc2[nH]1	0	36*	-21	45
Cn1c(O)c(/C=C2\C=Nc3ccccc32)sc1=Nc1ccc(C(=O)O)cc1	-3	-5	-8	-28
Cc1ccc2nc(-c3cccc(S(=O)(=O)N4CCCC4)c3)cn2c1	64*	13	-18	29
Cc1ccc(S(=O)(=O)N(C)C[C@@H]2OCCCC[C@H](C)Oc3ccc(NC(=O)c4ccccc4)cc3C(=O)N([C@H](C)CO)C[C@@H]2C)cc1	2	/	/	/
C[C@@H]1CN([C@H](C)CO)C(=O)c2cc(NC(=O)NC3CCCCC3)ccc2O[C@@H](C)CCCCO[C@H]1CN(C)Cc1ccncc1	3	/	-44	/
C(=NOCCc1ccccc1)c1cccnc1	51*	0	3	87*
SMILES	esBAF inh	Wnt bcat act	Statin myotox sup	MITF act
CCC(=O)N(C)C[C@H]1Oc2cc(-c3ccc(OC)cc3)ccc2S(=O)(=O)N([C@@H](C)CO)C[C@H]1C	-2	/	-4	/
Cc1ccc(NC(=O)c2cnc3ccccc3n2)cc1C	32	42*	-10	/
CC(C)=CC(=O)Nc1ccc(Br)cc1	66*	-3	2	107*
CSc1ccccc1OCc1cc(C(=O)N(C)C(C)c2nc(C)cs2)no1 (stereo unspecified)	/	4	/	4
C[C@@H]1CCCCO[C@H](CN(C)S(=O)(=O)c2cn(C)cn2)[C@H](C)CN([C@@H](C)CO)C(=O)c2cc(NS(=O)(=O)c3ccccc3)ccc2O1	-3	/	/	/
Cc1cc(C(=O)N/N=C/c2ccc3c(c2)OCO3)c(C)o1	30	5	-8	50
CCOC(=O)NC(=O)/C(N=Nc1ccc(C(F)(F)F)cc1)=C(\C)O	-13	0	99*	-7
COc1ccc(S(=O)(=O)Nc2ccc3c(c2)CC(=O)N([C@H](C)CO)C[C@H](C)[C@H](CN(C)Cc2ccc(Cl)c(Cl)c2)O3)cc1	4	/	-9	/
CCOC(=O)c1c(C)[nH]c(C(=O)COC(=O)c2cccnc2Cl)c1C	65*	16	5	83*
O=C(C[C@@H]1C[C@H]2c3cc(NS(=O)(=O)c4ccc(F)cc4)ccc3O[C@H]2[C@@H](CO)O1)NCC1CC1	2	/	4	/
OC1c2cc(Br)ccc2N=C2CCCN21 (stereo unspecified)	24	2	-3	-4
COc1cccc(OC)c1OCCCSc1nc(C)cc(=O)[nH]1	2	/	-2	11
COc1ccccc1NC(=O)c1oc2ccccc2c1C	47*	/	9	/
CCc1ccc(OCc2ccc(C(=O)OC)o2)cc1	?	31*	-22	89*
Cn1nc(-c2ccc(Cl)cc2)cc1NC(=O)CC(C)(C)CC(=O)O	/	41*	/	/
O=C(NC1CCCCC1)c1ccc([N+](=O)[O-])cc1	74*	-3	-2	18
CN1CCN(c2ccc(S(=O)(=O)N3CCCCC3)cn2)CC1	/	/	/	-2
CC(C)c1ccc2nc(NC(=O)C3CC3)sc2c1	57*	58*	-42	60
Cn1c(CNc2ccccc2)nc2ccccc21	66*	/	3	-7
COc1cccc(OCc2cc(C(=O)N(C)C3CCOCC3)no2)c1	/	-1	/	12
COc1cccc2sc(Nc3nc(-c4ccccn4)cs3)nc12	?	-4	11	-53
O=C(O)c1ccc(-c2ccc(-c3ccccc3)cc2)s1	-33	/	-6	-81
O=C(CSc1nc2ccc(Cl)cc2[nH]1)c1cccs1	?	37*	-2	54
CNC[C@@H]1Oc2ccc(NC(=O)C3CC3)cc2C(=O)N([C@@H](C)CO)C[C@H]1C	1	/	-6	/
Nc1cccc(Oc2ccc3c(c2)C(=O)N(CC2CCCO2)C3=O)c1 (stereo unspecified)	50*	15	7	65
SMILES	esBAF inh	Wnt bcat act	Statin myotox sup	MITF act
COc1cc2sc3ccc(-c4ccc(N(C)C)nc4)cc3c(=O)c2cc1OC	/	44*	/	/
Cc1cc(NC(=O)CSc2nnc(-c3ccc(O)cc3)o2)no1	12	0	-16	8
CC(=O)Nc1nc2c(F)cccc2s1	0	1	3	12
O=C(Nc1ccc(O)c2c(=O)cc(-c3ccccc3Cl)oc12)c1ccc(Cl)c(Cl)c1	51*	-6	-67	-5
Nn1c(COc2ccc(Cl)cc2)nc2ccccc2c1=O	?	29	8	99*
COc1ccc(NC(=S)N2CCC(c3ccccc3)C2)cc1 (stereo unspecified)	?	?	-2	108*
C[C@H]1CN([C@@H](C)CO)C(=O)c2cccc(N(C)C)c2O[C@H]1CN(C)C(=O)NC1CCCCC1	-3	/	-14	/
COc1cccc(OCc2cc(C(=O)N(C)Cc3nc(C)cs3)no2)c1	78*	27	0	74
O=C(Nc1ccc(Br)cc1)N1CCc2ccccc2C1	/	20	/	60
Cc1occc1C(=O)N/N=C/c1ccc2c(c1)OCO2	-27	38*	-117	8
Clc1ccc(N2CCN(c3cnc4ccccc4n3)CC2)cc1	45*	/	9	39
